# Test results as given in ChEMBL document CHEMBL4513216, “Probing the Open Global Health Chemical Diversity Library for Multistage-Active Starting Points for Next-Generation Antimalarials” (ACS Infect Dis, 2020).
# The whole screen tested about 65,000 compounds, of which about 2,100 (3.2%) showed an effect of 50% or more. The median lay at about -52%. The sample as a whole holds a higher share of strong results than the screen did.
# System: Plasmodium falciparum
# Assay: Screen against P. falciparum Asexual Blood Stage (ABS), at 5uM
# Assay type: functional, Dd2
# Conditions: tested at 5 uM
row,Compound,INHIBITION
1,CCN1CCCC(CN(C)c2nccc(-c3ccc(C)nc3C)n2)C1 (stereo not drawn),26.3%
2,CN1CCC(Oc2ccc(-n3ccnc3-c3ccncc3)cc2)CC1,-17%
3,CC1CCN(CCCNS(=O)(=O)c2cccc(F)c2)CC1,54.9%
4,CCCN1CCC(c2nc3ccc(NCc4cccnc4)cn3n2)CC1,-28.7%
5,Cc1nc(CN2CCCn3cnc(COC(C)C)c3C2)cs1,-54.9%
6,CCCc1ccc2oc(C(=O)N3CCCN(C)CC3)c(C)c2c1,-22.2%
7,CCOC1CCC2(CCN(C(=O)c3csnn3)CC2)c2ccccc21 (stereo not drawn),-79.6%
8,C[C@@H]1CN(CCC(=O)N(C)Cc2ccccc2)C[C@@]1(O)C1CCC1,20.7%
9,CCNC(=O)O[C@H]1COCCN(c2nc3ccccc3s2)C1,54.8%
10,CC(C)c1nn(C)c(N(C)C)c1CNCc1ccccc1CO,44.8%
11,O=C(NCc1ccco1)[C@H]1CC[C@@H]2[C@@H](CCN2Cc2cccnc2)O1,-34.5%
12,c1ccc(-c2nc(CN3CCCC3Cn3cncn3)co2)cc1 (stereo not drawn),-69.1%
13,Cc1noc(C)c1CN1CC[C@H](OCC2CC2)[C@@H](Cc2ccccc2)C1,62.1%
14,CCn1nccc1CNC(=O)Cn1cc2c(n1)c(C)nn2C(C)C,-127%
15,CCOCCC1(C(=O)N2CCCC(c3ncc[nH]3)C2)CCCC1 (stereo not drawn),-71.1%
16,Cc1cnc(N2CCn3c(CN4CCOCC4)nnc3C2)nc1,-56.3%
17,Cc1noc(C(C)C)c1C(=O)NCCCN1CCCCCC1=O,-62.4%
18,CCS(=O)(=O)N1CCC2(CCN(Cc3cccc(OC)c3)CC2)CC1,68.4%
19,CC(C)NS(=O)(=O)c1ccccc1CNCc1cccc(O)c1,26%
20,CC(C)n1c(C2CCCN(CCS(C)(=O)=O)C2)nc2ccccc21 (stereo not drawn),-69.9%
21,COCCCNC(=O)CN1CCC(N2CCN(C)C2=O)CC1,-137%
22,CS(=O)(=O)NC[C@H]1Cn2c(-c3ccc(F)cc3)cnc2CO1,-34.5%

row,Compound,INHIBITION
1,Cc1cc(NCC2CC(=O)Nc3ccccc32)nc(C)n1 (stereo not drawn),-151%
2,COc1ccccc1-c1ccc(C(=O)N2C[C@@H]3CC[C@H]2CN(C)C3)cc1,-93.3%
3,CC(CN1CCCCCC1)NCc1cc(-c2ccco2)on1 (stereo not drawn),18%
4,CNC(=O)c1nc(CN2CCOC(Cc3ccc(F)cc3)C2)no1 (stereo not drawn),51.7%
5,COc1ccccc1CN1CCCCC1c1n[nH]cc1-c1cc(C)no1 (stereo not drawn),66.4%
6,CCc1nc(C2CCCN(C(=O)c3ccccc3F)C2)no1 (stereo not drawn),-49.5%
7,COCCN1CC[C@@H](OC)[C@@H]1Cc1ccccc1,1.53%
8,O=C(O)Cn1nc(C2CC2)c2c(-c3ccc(F)cc3)ccnc21,-143%
9,Cc1cccc(N2CC[C@H]3[C@H](CO[C@@H]3CN(C)Cc3ccco3)C2)n1,7.29%
10,COCCOCC(=O)Nc1ccnn1-c1ccc(Cl)cc1,-100%
11,CC(C)c1cncnc1-c1cc(F)cc2c1OC(CN)C2 (stereo not drawn),29.4%
12,Cc1ccc(C(C(=O)NCCN2CCC(CO)CC2)N(C)C)cc1 (stereo not drawn),-9.75%
13,Cc1nccc(NCc2cncc3c2CCN(CC2CCOC2)C3)n1 (stereo not drawn),-81.6%
14,Cc1ccc(CN2C[C@@H]3CN(CC4CCOCC4)CCO[C@@H]3C2)s1,-95.1%
15,CC1CCN(CCCNS(=O)(=O)Cc2ccccc2F)CC1,28.5%
16,NC(=O)[C@@H]1Cc2ccccc2CN1S(=O)(=O)N1CCCCC1,-124%
17,O=C1NCC2(CCC(C(=O)N3CCC(O)CC3)CC2)Oc2ccccc21 (stereo not drawn),-99.2%
18,Cc1cccc(-c2noc(CN3CCn4c(nnc4C4CC4)C3)n2)c1,-35.8%
19,Cn1nc(CN2CCC(c3ccncc3)CC2)c2c(Cl)cccc21,-14.6%
20,O=C(C1CCOC1)N1CCC2(CCN(Cc3nccs3)CC2)CC1 (stereo not drawn),-146%
21,CCc1nc(CN2CCCC(N(C)CCc3cccs3)C2)no1 (stereo not drawn),12.3%
22,C[C@@H]1CN(C2(C(=O)N3CCOCC3)Cc3ccccc3C2)C[C@H](C)O1,-22.3%

row,Compound,INHIBITION
1,Cn1cc(CCC(=O)N2C[C@@H]3CC[C@H]2CN(Cc2ccccc2)C3)cn1,14.3%
2,O=c1ccc2c([nH]1)CCC(NCc1ccc3c(c1)OCO3)C2 (stereo not drawn),-104%
3,CCS(=O)(=O)N[C@H]1CN(Cc2noc(COC)n2)C[C@@H]1C1CC1,-96.2%
4,Cc1nc(C)n(CC2CCCN(CC(=O)Nc3cccnc3)C2)n1 (stereo not drawn),-133%
5,CCOC(=O)CNC(=O)NCc1cccn1Cc1ccccc1F,-158%
6,Cc1cc(-c2cnc(N3CCN(C)CC3)nc2C(C)C)on1,52.5%
7,COCCN1CCC(CNC(=O)C2(c3ccccc3)CCC2)C1 (stereo not drawn),-0.505%
8,Cc1cc(=O)n2nc(Oc3ccc(F)c(F)c3)sc2n1,-13.2%
9,O=S(=O)(N1CCCCC1)N1CCCN(CC2CCCO2)CC1 (stereo not drawn),-12.8%
10,CCCc1nc(C)c(C(=O)NCCn2nc3ccccn3c2=O)s1,-201%
11,NCCn1nc(C2CCN(C(=O)CC3CCCCC3)C2)c2nccnc21 (stereo not drawn),-16.3%
12,CC(C)c1nc(N2CCC(N3CCSCC3)CC2)c2cnn(C)c2n1,-57%
13,O=C(Nc1nccs1)NC1CCN(Cc2ccccc2)C1 (stereo not drawn),-9.31%
14,CCn1ncnc1CN1CCc2[nH]cnc2C1Cc1ccccc1 (stereo not drawn),-61.6%
15,CCCn1cc(CN2CCOCC2c2[nH]ncc2C)cn1 (stereo not drawn),-155%
16,COc1ccc(C2CCCCCN2S(C)(=O)=O)cc1 (stereo not drawn),-92.8%
17,COCCNc1ncc(-c2cccc(F)c2)c(-c2nccn2C)n1,-10.2%
18,Cc1noc(C)c1CN1CCN(C(C)c2nc(C3CC3)no2)CC1 (stereo not drawn),-77.5%
19,CC(C)N(C)Cc1cnc2n1CCN(C(=O)c1cccs1)C2,62.6%
20,O=C(c1c[nH]nn1)N1CCCC1C1CCCCC1 (stereo not drawn),51%
21,Cc1noc(C)c1CN1CCO[C@H]2CN(Cc3ccc(F)cc3)C[C@H]21,55.3%
22,CCO[C@H]1CO[C@@]2(CCCN(Cc3scnc3C)C2)C1,-22.6%

row,Compound,INHIBITION
1,CCn1nnc2c1C(COCCN(C)C)CN(Cc1ccc(C)s1)C2 (stereo not drawn),60.1%
2,CC1=C(c2ccc(Cl)cc2)S(=O)(=O)N=C1N1CCc2ccccc21,-35.6%
3,O=C(C1CCOCC1)N1CCO[C@H]2[C@H](Oc3ccccn3)CC[C@@H]21,-53.1%
4,COc1ccccc1CC1CCCN(CC(=O)NC2CC2)C1 (stereo not drawn),16.1%
5,Cc1nc(-c2ccccc2)cc(C2CCNCC2)n1,57.8%
6,c1ccc(-c2nc3c(c(NCCc4c[nH]cn4)n2)CCNC3)cc1,51.1%
7,CN1CCC2(CC1)CC(NC(=O)c1csnn1)c1ccccc1O2 (stereo not drawn),-8.75%
8,CN(C)Cc1csc(-c2nccn2Cc2ccsc2)c1,17.1%
9,CC(C)Nc1nc(N2CCCC2)nc2c1CN(S(C)(=O)=O)CC2,50.6%
10,Cc1cnc(N2CCc3c(c(COc4cncnc4)nn3C)C2)nc1,-95%
11,COc1ccc(S(=O)(=O)C2CCN(C(=O)c3cc(C)cs3)CC2)cc1,-23.3%
12,Brc1cccnc1OC1CCNCC1,35.5%
13,CC(C)c1noc(CCCC(=O)N2CCN(S(C)(=O)=O)CC2)n1,-41.7%
14,CCN(Cc1nc(COC)no1)Cc1cc2ccc(F)cc2[nH]c1=O,62.2%
15,CC(C)C(=O)NC1CCCN(C(=O)c2ccc(O)c(Cl)c2)C1 (stereo not drawn),-84%
16,CC(C)CNC(=O)c1nn(C)c(NC(=O)Cc2ccccc2)c1F,-85.1%
17,CCS(=O)(=O)CC(=O)NC(c1ccccc1)C1CCCC1 (stereo not drawn),-30%
18,O=C(C1=CCCC1)N1CCO[C@H]2[C@@H](Oc3ccccn3)CC[C@@H]21,-51.5%
19,COCCN1CCC2(CC1)CC(NC(=O)COC)c1ccccc1O2 (stereo not drawn),-38.3%
20,Clc1ccc(CN2CCC(C3CCN(Cc4cccnc4)CC3)C2)cc1 (stereo not drawn),64.4%
21,CC(C)Oc1cccc(CN2CCC(C(C)N3CCOCC3)CC2)c1 (stereo not drawn),55.8%
22,O=C(C1CCOCC1)N1C[C@H]2CCC[C@@]2(COCc2ccccn2)C1,-15.1%

row,Compound,INHIBITION
1,c1ccc(Cn2cccn2)c(CN2CCCCC2CCn2ccnc2)c1 (stereo not drawn),64.4%
2,CC1(C(=O)N2CCOCC2)CN(C2CCCCC2)CCO1 (stereo not drawn),-82.9%
3,CCOc1nn(CC)cc1-c1nnc(SCc2ccccn2)n1C,-121%
4,Cc1cnn(C2CN(c3ccccc3S(=O)(=O)C(F)(F)F)C2)c1,-111%
5,CCN(C(=O)CN1CCCC1Cc1ccccc1)c1ccccc1 (stereo not drawn),61.3%
6,COc1ccc(CNC2CCN(c3ccccc3)C2)cc1O (stereo not drawn),40.9%
7,CC(=O)N1[C@H](CN(C)C)C[C@@H]2CN(C(=O)c3cnc(C)cn3)CC[C@@H]21,29%
8,O=C(O)c1nnn(-c2ccccc2)c1-c1ccncc1,-32.3%
9,CN1CCOC(CNCc2csc(C3CCCCC3)n2)C1 (stereo not drawn),58.6%
10,CN(C)C(=O)CN1CCCC1c1cccc(Cc2ccccc2F)n1 (stereo not drawn),68.8%
11,Cc1csc2c(N3CCC(NCCCC4CCOC4)CC3)ncnc12 (stereo not drawn),-85.3%
12,CC(=O)N1CCN(CCNc2ncc(Br)cc2C)CC1,-22.7%
13,CC(C)c1nnc2ccc(N3CCCC(C(=O)Nc4nccs4)C3)nn12 (stereo not drawn),-58%
14,Cc1cc(C(N)=O)nc(C2(C)CCCN2Cc2cnn(C)c2C)n1 (stereo not drawn),-80.5%
15,Cn1nc(C2CCCN(Cc3ccc(F)cc3F)C2)c2nccnc21 (stereo not drawn),-79%
16,O=C(C1CC1)N1CCC2(COCc3cnc(N4CCOCC4)nc32)C1 (stereo not drawn),-76.2%
17,O=C(NCC1(O)CCOCC1)c1ccc(F)cc1,-171%
18,COc1cccc(COCC(=O)N2CCCC2Cn2cccn2)c1 (stereo not drawn),-10.1%
19,CN1CCOC(CNCc2csc(C3CCCC3)n2)C1 (stereo not drawn),-14.3%
20,CN(C)c1cccc(C(=O)N2C[C@@H]3CC[C@H]2CN(C(=O)C2CCC2)C3)c1,-111%
